{
  "source": "PubChem BioAssay AID602163",
  "about": "(The Scripps Research Institute Molecular Screening Center, 2012)",
  "note": "Out of some 360,000 compounds screened, about 1,100 (0.31%) were called active. The sample holds actives, similar compounds and a random draw of the others, so the mix is not that of the screen. Unmarked numbers belong to inactive results. Rule as the data show it: active = activation above about 7.5%; inactive = the rest.",
  "data": [
    {"system": "Methionine sulfoxide reductase A (Bos taurus)", "assay": "bovine MsrA enzyme activators, primary screen, biochemical, absorbance, HTS (AID 602163);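 also: 0% = vehicle and 100% = reference activator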", "conditions": "purified bovine MsrA, absorbance read-out; at 10.6 µM; stronger effect = higher value", "values": [
      {"molecule": "COC(=O)c1scc(S(=O)(=O)C(C)(C)C)c1-n1cccc1", "activation": "-1.27%"},
      {"molecule": "COC(=O)c1ccccc1NC(=O)C1(S(=O)(=O)c2ccc(Cl)cc2)CC1", "activation": "-4.86%"},
      {"molecule": "COC(C/C=C/C(=O)[C@@H](C)OCc1ccccc1)OC", "activation": "5.11%"},
      {"molecule": "COc1ccc(C(=O)COC(=O)c2ccc([N+](=O)[O-])s2)cc1OC", "activation": "12.4% (active)"},
      {"molecule": "O=C(OCC(=O)N1CCN(c2ccccc2)CC1)c1ccc([N+](=O)[O-])s1", "activation": "8.9% (active)"},
      {"molecule": "CN1CCN(c2ccc(CNS(=O)(=O)c3cccc(F)c3)cc2)CC1", "activation": "-2.8%"},
      {"molecule": "CCN(CC)C(=O)Cn1cc(S(=O)(=O)CC(=O)NCc2ccc3c(c2)OCO3)c2ccccc21", "activation": "-1.14%"},
      {"molecule": "CC(C)COC(=O)n1c(=O)oc2ccc(S(=O)(=O)N3CCCCC3)cc21", "activation": "-0.43%"},
      {"molecule": "Nc1cc(OC(=O)c2ccccc2Br)nn1S(=O)(=O)c1ccccc1", "activation": "-3.8%"},
      {"molecule": "NC(=O)c1cc(-c2cccnc2)nc2ccc(Br)cc12", "activation": "-2.46%"},
      {"molecule": "C/C(Cc1ccccc1)=N\\NC(=O)CNC(=O)c1ccc2c(c1)OCCO2", "activation": "-1.01%"},
      {"molecule": "C=C(C)C(=O)O[C@H]1C/C(C)=C\\C(=O)/C=C(\\C)[C@H](O)[C@@H]2OC(=O)C(=C)[C@@H]21", "activation": "-5.09%"},
      {"molecule": "CCOc1ccccc1OCCCNCc1ccccc1", "activation": "8.23% (active)"},
      {"molecule": "Cn1nnnc1SCC(=O)Nc1cccc(S(=O)(=O)N2CCCCC2)c1", "activation": "-4.48%"},
      {"molecule": "O=C(Nc1c(Br)cc2c(c1Br)Cc1cc([N+](=O)[O-])ccc1-2)C(Cl)Cl", "activation": "-0.8%"},
      {"molecule": "Cn1sc(NC(=O)c2ccccc2)nc1=O", "activation": "14.9% (active)"},
      {"molecule": "Cc1noc(NS(=O)(=O)c2ccc(NC(=O)C34CCC(CC3)C4)cc2)c1C", "activation": "7.83% (active)"},
      {"molecule": "COc1ccccc1NC(=O)CSc1nnc(Cc2cccn2C)n1-c1ccc(F)cc1", "activation": "-0.41%"},
      {"molecule": "O=C(CC1(O)C(=O)N(CN2CCOCC2)c2ccccc21)c1ccccc1", "note": "(centres undefined)", "activation": "-7.26%"},
      {"molecule": "COc1ccc(C2=NN(C(=O)CSc3nc(=O)n4ccc(C)cc4n3)C(c3ccc(C)cc3)C2)cc1", "note": "(centres undefined)", "activation": "-4.23%"},
      {"molecule": "Cc1[nH]c(C)c(S(=O)(=O)N2CCN(c3cccc(C(F)(F)F)c3)CC2)c1C(=O)N1CCCC1", "activation": "-2.75%"},
      {"molecule": "CC1=NN(C(=O)Cc2ccc(C)cc2)C(O)(c2cccnc2)C1", "note": "(centres undefined)", "activation": "0.86%"},
      {"molecule": "CCOc1ccc(CCNC(=O)COC(=O)C2CCN(S(=O)(=O)c3ccccc3)CC2)cc1OCC", "activation": "-3.79%"},
      {"molecule": "COc1ccc(C2C(C(C)=O)=C(O)C(=O)N2c2nccs2)cc1", "note": "(centres undefined)", "activation": "-4.03%"},
      {"molecule": "CCOC(=O)C1CCN(C(=O)C2CCN(S(=O)(=O)c3c(C)noc3C)CC2)CC1", "activation": "-0.14%"},
      {"molecule": "CC(C)NC(=S)NN=C1CCCCCCCCCCC1", "activation": "-2.24%"},
      {"molecule": "COc1cccc(CNn2cn[nH]c2=S)c1OCc1ccccc1", "activation": "-8.32%"},
      {"molecule": "N=c1c2c3c(sc2ncn1CCCN1CCOCC1)CCCCC3", "activation": "-6.06%"},
      {"molecule": "CCOc1ccc(C(C)=O)cc1COC(=O)CN1C(=O)NC2(CCCC2)C1=O", "activation": "-2.45%"},
      {"molecule": "COc1ccc(C(CNC(=O)c2cc3c(s2)CCCC3)N2CCOCC2)cc1", "note": "(centres undefined)", "activation": "9.37% (active)"},
      {"molecule": "COc1ccc(NC(=O)COC(=O)CNC(=O)C2CCCCC2)cc1", "activation": "-4.73%"},
      {"molecule": "COc1cccc(/C=C/C(=O)OCC(=O)N2CCN(c3ccccc3)CC2)c1", "activation": "-1.19%"},
      {"molecule": "COc1ccc(Cl)cc1NS(=O)(=O)c1cccc(C(=O)NC2CCC(O)CC2)c1", "note": "(centres undefined)", "activation": "-0.8%"},
      {"molecule": "O=C(Cc1ccc(NC(=O)C2CCCN(C(=O)C3CCCCC3)C2)cc1)Nc1cccc(C(=O)N2CCCCC2)c1", "note": "(centres undefined)", "activation": "8.7% (active)"},
      {"molecule": "Cc1ccc(S(=O)(=O)N(CC(=O)NN=C2CCN(C)CC2)c2ccc(F)cc2)cc1", "activation": "-2.23%"},
      {"molecule": "Cn1nnnc1SCC(=O)N1CCN(C(c2ccccc2)c2ccccc2)CC1", "activation": "-4.74%"},
      {"molecule": "COc1ccc2nc(N3CCCC(O)C3)c(C#N)cc2c1", "note": "(centres undefined)", "activation": "19.6% (active)"},
      {"molecule": "COc1ccc(OC)c(NC(=O)COC(=O)Cc2ccsc2)c1", "activation": "-3.82%"},
      {"molecule": "COc1ccccc1-n1c(C)nc2cc(C(=O)NCc3ccc4c(c3)OCO4)ccc21", "activation": "-1.98%"},
      {"molecule": "CN(C(=O)c1cccc(NC(=O)Cc2ccc(NC(=O)C3CCCN(C(=O)C4CCCC4)C3)cc2)c1)C1CCC1", "note": "(centres undefined)", "activation": "-1.96%"},
      {"molecule": "CCOC(=O)C1CCN(C(=O)c2cccc(S(=O)(=O)N(CC)c3ccccc3)c2)CC1", "activation": "-8.63%"},
      {"molecule": "Cc1cc(=O)oc2c1ccc1ccccc12", "activation": "-2.71%"},
      {"molecule": "O=C(NCCOc1ccccc1)N1[C@H]2CC[C@@H]1C=C(c1ccc(F)cc1OCc1ccccc1)C2", "activation": "-0.63%"},
      {"molecule": "CSC1=NC2(C)CCCCC2C12C=CC(=O)C=C2", "note": "(centres undefined)", "activation": "-3.42%"},
      {"molecule": "O=C(CSc1ccccc1)Nc1cccc(S(=O)(=O)N2CCCCC2)c1", "activation": "-2.42%"},
      {"molecule": "O=C(CN1C(=O)NC2(CCCC2)C1=O)OCCOc1ccc(F)cc1", "activation": "-0.72%"},
      {"molecule": "COc1ccccc1CNC(=O)C1CCN(S(=O)(=O)c2ccc3c(c2)OCCO3)CC1", "activation": "-2.2%"},
      {"molecule": "CCc1cc2c(=O)n(-c3ccccc3)c(SCC(=O)O)nc2s1", "activation": "-3.91%"},
      {"molecule": "COC(=O)c1c(C)cc(O)c(C)c1O", "activation": "3.54%"},
      {"molecule": "COc1ccc(N2CCN(S(=O)(=O)c3cc4c5c(c3)C(C)C(=O)N5CCC4)CC2)cc1", "note": "(centres undefined)", "activation": "0.45%"},
      {"molecule": "O=C(CCN1CCN(c2ccccc2)CC1)NNC(=S)Nc1ccccc1", "activation": "12.7% (active)"},
      {"molecule": "Nc1c(NCCc2ccccc2)c2ccccc2oc1=O", "activation": "-3.29%"},
      {"molecule": "CCN(C(=O)Cc1nc(N)n[nH]1)C1(C(=O)Nc2ccccc2)CCCCC1", "activation": "-1.75%"},
      {"molecule": "S=c1[nH]nc(NCCc2ccccc2)s1", "activation": "10.4% (active)"},
      {"molecule": "O=C1[C@@H]2C(Cc3ccc(O)cc3)NC3(C(=O)Nc4ccc(F)cc43)[C@@H]2C(=O)N1c1ccc(F)cc1", "note": "(some centres undefined)", "activation": "-1.38%"},
      {"molecule": "O=C(O)C#Cc1cccc2ccccc12", "activation": "-6.37%"},
      {"molecule": "O=C(NCc1ccccc1)C1c2ccccc2OCC(=O)N1CCCN1CCOCC1", "note": "(centres undefined)", "activation": "-2.2%"},
      {"molecule": "O=C(COC(=O)CSc1nnc(-c2ccc(Cl)cc2)o1)Nc1cc(Cl)cc(Cl)c1", "activation": "-3.64%"},
      {"molecule": "COc1cc(NC(=O)COC(=O)c2ccc([N+](=O)[O-])s2)cc(OC)c1OC", "activation": "10.6% (active)"}
    ]}
  ]
}
